Measured values published in the supplement of paper PMC6607015.
Counter-ions that a name gives are not always drawn.

System: HeLa MZ
Assay: whole-cell filipin (free cholesterol) integrated intensity, Z-score; higher = more cholesterol staining
Details: compound concentration in added solution (µM; 5 µl added to 20 µl cells): 10; 18 h
In short: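 Each value is a Z-score normalised in AcuityXpress from per-cell integrated LBPA or filipin intensity, taken over the whole cell or within LBPA endosomes. Duplicate 384-well imaging plates held 5 µl of 10 µM compound solution, onto which 3,500 HeLa MZ or A431 cells in 20 µl were seeded per well. After 18 h the cells were fixed in 4% PFA, stained with 6C4 anti-LBPA antibody, filipin, propidium iodide and CellTracker green, imaged four times per well at 20× and segmented in MetaXpress.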

SMILES | whole-cell filipin (z-score)
CN(C)C(=O)C(CCN1CCC(O)(c2ccc(Cl)cc2)CC1)(c1ccccc1)c1ccccc1 [Loperamide hydrochloride] | 1.87
CCn1cc(C(=O)O)c(=O)c2cc(F)c(N3CCN(C)CC3)cc21 [Pefloxacine] | -1.02
Cc1ccc2c(c1)c1c3n2CCNC3CCC1 (configuration not stated) [Pirlindole mesylate] | 0.474
CCS(=O)(=O)CCn1c([N+](=O)[O-])cnc1C [Tinidazole] | -0.143
Cc1ccc(Cl)c(Nc2ccccc2C(=O)O)c1Cl [Meclofenamic acid sodium salt monohydrate] | -0.416
CN1CCCN=C1/C=C/c1cccs1 [Pyrantel tartrate] | -1.12
CC(C)NCC(O)c1ccc(O)c(O)c1 (single isomer, unassigned; (-)) [(-)-Isoproterenol hydrochloride] | -0.415
CCCCN(CCCC)CCC(O)c1cc2c(Cl)cc(Cl)cc2c2cc(C(F)(F)F)ccc12 (configuration not stated) [Halofantrine hydrochloride] | -0.0402
C#Cc1cccc(Nc2ncnc3cc(OCCOC)c(OCCOC)cc23)c1 [Erlotinib] | 0.532
CN1CCN(C(c2ccccc2)c2ccc(Cl)cc2)CC1 (configuration not stated) [Chlorcyclizine hydrochloride] | -0.254
CC(C)[C@H](N)C(=O)OCCOCn1cnc2c(=O)nc(N)[nH]c21 [Valacyclovir hydrochloride] | -0.237
CN[C@H](CC(C)C)C(=O)N[C@H]1C(=O)N[C@@H](CC(N)=O)C(=O)N[C@H]2C(=O)N[C@H]3C(=O)N[C@H](C(=O)N[C@H](C(=O)O)c4cc(O)cc(O)c4-c4cc3ccc4O)[C@H](O)c3ccc(c(Cl)c3)Oc3cc2cc(c3O[C@@H]2O[C@H](CO)[C@@H](O)[C@H](O)[C@H]2O[C@H]2C[C@](C)(N)[C@H](O)[C@H](C)O2)Oc2ccc(cc2Cl)[C@H]1O [Vancomycin hydrochloride] | -0.041
